This is a sample that favours compounds with a hit; in the whole collection about 6% have one here.
D1 antag: antagonists of human D1 dopamine receptor | P21728 | HEK293 TREx D1 cells, calcium flux, dopamine EC80; hits give low values | activity change, negative = inhibition, % at 10 µM | 3.2% of 360,000 active | AID 504652; in the data active = activity change below about -30%; also: % is scaled to controls: 0 for no effect and ±100 for the full control effect
Target sequence (P21728 whole entry, looked up): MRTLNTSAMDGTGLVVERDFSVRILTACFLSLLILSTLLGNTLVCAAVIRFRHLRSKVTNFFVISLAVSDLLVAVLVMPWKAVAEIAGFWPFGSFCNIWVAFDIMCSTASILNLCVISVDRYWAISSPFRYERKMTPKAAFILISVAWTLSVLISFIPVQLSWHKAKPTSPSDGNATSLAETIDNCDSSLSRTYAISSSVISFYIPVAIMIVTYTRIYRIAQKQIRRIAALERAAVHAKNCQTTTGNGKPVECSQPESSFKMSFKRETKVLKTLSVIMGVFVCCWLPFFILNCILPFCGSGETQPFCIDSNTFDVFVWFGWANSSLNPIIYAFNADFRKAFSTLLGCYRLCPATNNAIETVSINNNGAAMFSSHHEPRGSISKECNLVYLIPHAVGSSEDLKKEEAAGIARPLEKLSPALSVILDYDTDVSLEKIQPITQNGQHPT
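Allosteric or orthosteric antagonism assessed as attenuation of the calcium response to EC80 dopamine, added 180 s after compound, in induced HEK293 Trex D1 cells loaded with no-wash calcium dye.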
D3 ag: activates the human D3 dopamine receptor | P35462 | D3R DiscoveRx beta-arrestin cells, luminescence, 90 min | max activation, % | 0.58% of 410,000 active | AID 652048; in the data active = max activation above about 30%; also: 0% is about no effect
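Cells at 1500/well, incubated overnight, then treated with pinned compounds (dopamine as control) for 90 min at 37 degrees C. DiscoveRx reagent added for 30 - 60 minutes at room temperature; luminescence read.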
D1 agonist: agonists of human D1 dopamine receptor; HEK293 T-REx D1 cells, calcium flux, agonist mode; activation, % at 2 µM; 1% of 360,000 active; AID 504660; P21728; in the data active = activation above about 30%; also: 0% is about no effect
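Inducible HEK293 T-REx D1 cells, force-coupled to calcium signalling, were plated at 4000 cells/well with tetracycline and held overnight at 30 C. After no-wash calcium dye loading, compound-evoked calcium rise over 180 s flagged agonists.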
D1 PAM: human D1 dopamine receptor positive modulation; P21728; HEK293 TREx D1 cells, calcium flux, dopamine EC20 potentiation; potentiation, % at 10 µM; 0.036% of 360,000 active; in the data active = potentiation above about 30%; also: 0% is about no effect
D3 antag: blocks the human D3 dopamine receptor | AID 652054 | max response, negative = inhibition, % | D3R cells, DiscoveRx beta-arrestin luminescence, antagonist mode; hits give low values | 2.5% of 360,000 active; in the data active = max response below about -50%; inconclusive = no clear call, values can overlap the other calls; also: % is scaled to controls: 0 for no effect and ±100 for the full control effect
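Cells expressing the human receptor were seeded at 1500 cells/well, incubated overnight at 37 degrees C in 5% CO2, then exposed to library compounds with dopamine controls for 90 minutes at 37 degrees C before luminescent detection.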
* = called active by the depositor; ? = inconclusive; / = not tested or not shown; ! = a repeat was not active.

SMILES | D1 antag | D3 ag | D1 agonist | D1 PAM | D3 antag
Cc1ccc(S(=O)(=O)c2[nH]c(-c3ccccc3)nc2SC(C)C(=O)O)cc1 (centres undefined) | 8 | 3 | 0 | 0 | /
CCOC(=O)c1cc(-c2ccc(OC)cc2)n(CCC(=O)NCCc2ccccc2)c1C | 3 | -12 | 2 | 4 | /
Cc1cc(OCCn2c(CCNC(=O)C3CCCCC3)nc3ccccc32)ccc1Cl | -5 | -13 | 23 | -1 | /
O=C(Nc1cccnc1)c1cc(-c2ccccc2O)on1 | -24 | -2 | 5 | -2 | -19
CCOc1ccc(NS(=O)(=O)c2ccc(C(=O)NCC3(N4CCCCC4)CCCCC3)cc2)cc1 | 12 | -6 | 31* | -1 | -2
Cc1cccc(N2CCN(C(=O)C3CCC(CNS(=O)(=O)c4cccs4)CC3)CC2)c1C (centres undefined) | -4 | 13 | -3 | -1 | 2
CCOc1ccc(CNC(=O)C2CCN(S(=O)(=O)N3CCCCC3)CC2)cc1 | -7 | 7 | -4 | 0 | /
COc1cccc(NC(=S)N(CCc2ccc(OC)c(OC)c2)Cc2ccccn2)c1 | -17 | -19 | 2 | -2 | -53*
COc1ccc(CN2CCN(S(=O)(=O)c3ccccc3)CC2)c(OC)c1 | 4 | -19 | 2 | -1 | -70*
CCN1CCN(c2nc3ccccc3n3cnnc23)CC1 | -7 | -22 | 1 | 0 | -70*
CN(Cc1ccccc1)C(=O)C1CCCN(Cc2ccc(Cl)cc2)C1 (centres undefined) | -21 | -17 | 19 | -11 | -68*
CCOc1ccc(Cn2c(=O)oc3ccc(C)cc32)cc1OC | -22 | 5 | 6 | -6 | 34
O=C(NCC1CCCO1)C(c1ccncc1)N(Cc1cccs1)C(=O)CN1C(=O)c2ccccc2S1(=O)=O (centres undefined) | 0 | 3 | 42* | 7 | 14
CS(=O)(=O)NCCc1csc2nc(-c3ccccc3)nn12 | / | 6 | 1 | 1 | /
CC1CCN(C(=O)COc2cccc3c2CCN(C)C3=O)CC1 | -32* | 0 | 0 | -6 | 16
COc1ccc(CO[C@@H]2O[C@H](CO)[C@@H](O)[C@H](O)[C@H]2NC(C)=O)cc1OC | 5 | -4 | 2 | 1 | -52*
CC(C)(C)c1cc(/C=N/NC(=O)Cc2nc3ccccc3[nH]2)cc(C(C)(C)C)c1O | -35* | 5 | 2 | -3 | 6
CC1CC(C)CN(C(=O)c2cccc(S(=O)(=O)NCc3ccccc3)c2)C1 (centres undefined) | / | -8 | / | / | -20
Cc1cc(=O)n(CC(=O)Nc2ccc([N+](=O)[O-])cc2)c(-n2nc(C)cc2C)n1 | / | 2 | -3 | -2 | /
NC(=O)CC(NC(=O)Cc1ccc(Br)cc1)c1ccc(NCCN2CCCCC2)c([N+](=O)[O-])c1 (centres undefined) | -45* | 7 | 4 | 0 | -21
CCOc1ccc(-c2nc(CSCC(=O)NCc3ccco3)c(C)o2)cc1 | -37* | 2 | 4 | -6 | 74
O=C(O)/C=C/c1ccc(S(=O)(=O)NCc2ccco2)cc1 | 0 | 14 | 5 | -2 | 16
Cc1nn(C)cc1NC(=O)Cn1nc(C(F)(F)F)cc1C1CC1 | -67* | 4 | -1 | -7 | 7
COC(=O)Cc1ccc(NC(=S)N2CCN(c3cccc(O)c3)CC2)cc1 | -38* | 32* | 13 | -17 | 1
Cc1cccc(CNC(=O)c2cnc3sc(N4CCCCCC4)nn3c2=O)c1 | 0 | 4 | 1 | -4 | /
SMILES | D1 antag | D3 ag | D1 agonist | D1 PAM | D3 antag
COc1ccc(NC(=S)N2CCN(C(=O)c3ccco3)CC2)c(OC)c1 | -68* | 3 | 2 | -7 | -14
COc1ccc(C(CC(=O)Nc2ccc(C)cn2)N2Cc3ccccc3C2=O)cc1OC (centres undefined) | 3 | -4 | -1 | -2 | /
CCCCNC(=O)C1CC(c2ccc(C(F)(F)F)cc2)=NO1 (centres undefined) | -26 | 20 | 17 | 3 | 9
O=C(NCCCN1CCCC1=O)c1cccc(NS(=O)(=O)c2ccccc2)c1 | 7 | 4 | 3 | 3 | 7
CCOc1ccc(OCC)c(NC(=O)CCCN2C(=S)NC(C)(C)CC2C)c1 (centres undefined) | 15 | 0 | -3 | -2 | -56*
COc1cccc(N2CC(NS(=O)(=O)c3ccc4ccccc4c3)CC2=O)c1 (centres undefined) | -21 | 0 | 31* | -3 | 4
COc1ccc(NC(=O)c2ccc3c(SCC(=O)O)c4c(nc3c2)CCC4)c(OC)c1 | -35* | -1 | 2 | 1 | /
COc1ccc(N=Cc2c[nH][nH]c2=O)cc1 | -33* | -1 | 1 | -3 | 0
O=c1[nH]c2ccc(NCc3ccc(-c4ccccc4F)o3)cc2[nH]1 | -22 | 13 | 26 | -1 | /
CC(C)S(=O)(=O)c1csc(NC(=O)Nc2cccc([N+](=O)[O-])c2)c1Cl | -33* | -8 | 20 | -9 | -6
Cc1ccc(S(=O)(=O)NC(=O)NC2CCCCCCC2)cc1 | / | 4 | / | / | /
Cc1ccc(C2=NC(c3ccccc3)=Nc3ccc(Cl)cc3N2)cc1 | -10 | 0 | 0 | -1 | /
Cc1ccc(-c2csc(N3CCN(c4cc5c(cc4Cl)nc(C)n5CCN4CCCCC4)CC3)n2)cc1 | -39* | -24 | 1 | -11 | ?
O=C(O/N=C1/CCCc2occc21)c1ccccc1 | 17 | 0 | 1 | -3 | -4
Cc1ccc(S(=O)(=O)NCCC(=O)N2CCCCCC2)cc1 | -36* | 1 | 4 | -14 | -3
Cc1cccc(OCC(=O)Nc2ccc3c(c2)nc(CN2CCCCC2)n3C)c1 | -18 | -14 | 6 | -2 | -92*
CCOc1ccc(NS(=O)(=O)c2ccc(C(=O)NCC3(N(C)C)CCCCC3)cc2)cc1 | 2 | 1 | 0 | 6 | -9
CCOC(=O)c1ccc(NC(=O)CCc2c(C)nc3c(c(C)nn3-c3ccccc3)c2C)cc1 | -8 | 25 | 6 | -2 | /
CCCCOC(=O)c1ccc(Nc2ncnc3nc[nH]c23)cc1 | 0 | -1 | 2 | -3 | -22
CCc1ccc(NC(=O)c2sc3nc(C)cc(C)c3c2NC(=O)c2ccccc2)cc1 | -3 | -3 | -1 | -3 | /
C#CCOCCOCCOCCNc1nc(N2CCN(C(=O)CCCCCCCCCCNC(=O)[C@@H](CCC(=O)O)n3cc(CCCCCN)nn3)CC2)nc(N2CCN(C(=O)CCCCCCCCCCNC(=O)[C@H](CO)n3cc(CCCSC)nn3)CC2)n1 | 24 | 5 | 17 | -3 | 32
Cc1cc(-c2ccc(C)c(S(=O)(=O)NCCc3ccc(S(N)(=O)=O)cc3)c2)on1 | -63*! | -11 | 4 | -1 | 14
O=C(CCC(=O)Nc1cccc(Cl)c1)N/N=C/c1cc([N+](=O)[O-])ccc1O | 15 | -16 | 1 | 0 | -62*
Cc1ccc(S(=O)(=O)N2CCN(S(C)(=O)=O)C2)cc1 | -11 | 18 | 3 | -2 | 49
CCOc1ccc(NS(=O)(=O)c2ccc3c(c2)N(C(C)=O)CC3)cc1 | -32* | 6 | 8 | -5 | -1

Screening results deposited in PubChem BioAssay by National Center for Advancing Translational Sciences (NCATS).
